Source: PubChem BioAssay (NCATS)
Values without a mark were called inactive. Inconclusive results are not listed. Calls of active or inactive are those of the source. Calls follow the shape of the dose curve; as a rule, active = well fitted curve in the direction sought with a large enough effect; inconclusive = small, poorly fitted or top-dose-only effect, or another doubt; inactive = no such curve, though single readings can be large; an effect the other way counts as inactive or inconclusive.

Target: DNA repair nuclease/redox regulator APEX1 (Homo sapiens) (UniProt P27695)
Test: qHTS Validation Assay for Inhibitors of the Human Apurinic/apyrimidinic Endonuclease 1 (APE1) (AID 1705;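 also: TAMRA fluorescence gain over two minutes as APE1 cuts a quenched THF abasic duplex; % is scaled to controls: 0 for no effect and ±100 for the full control effect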)
Details: purified APE1 endonuclease activity, fluorescence, titration; series mostly up to 57.1 µM; activity change, negative = inhibition: at the top concentration
Method in brief: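 Activity read as rising fluorescence (598 nm emission, 525 nm excitation) from incision of a TAMRA/BHQ-2 duplex carrying a THF abasic site (50 nM). Compound and enzyme sat 15 min at RT before substrate start; signal change between first and third 60-s reads.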

DNA repair nuclease/redox regulator APEX1 (Homo sapiens), sequence (P27695 whole entry, looked up): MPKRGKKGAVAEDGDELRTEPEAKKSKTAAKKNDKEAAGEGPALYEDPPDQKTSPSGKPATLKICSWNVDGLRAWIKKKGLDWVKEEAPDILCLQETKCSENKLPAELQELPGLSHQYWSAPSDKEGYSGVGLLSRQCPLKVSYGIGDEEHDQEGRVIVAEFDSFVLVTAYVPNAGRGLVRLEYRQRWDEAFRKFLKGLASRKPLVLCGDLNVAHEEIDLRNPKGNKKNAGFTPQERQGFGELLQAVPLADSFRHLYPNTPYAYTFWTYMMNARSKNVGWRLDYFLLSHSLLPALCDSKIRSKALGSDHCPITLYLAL

Question: With `O=C(NCCNCC(O)COc1ccc(O)cc1)N1CCOCC1` (configuration not stated) as the compound, how does the “activity change, negative = inhibition” value read?
Answer: The value was -5.17%.

Question: With `Cc1cc(C)c(NC(=O)C[C@H](CC(=O)O)c2cccc3ccccc23)c(C(=O)N2CCC3(CCCC3)CC2)c1` as the compound, how does the “activity change, negative = inhibition” value read?
Answer: The value was -5.96%.

Question: For `O=c1[nH]c(=O)n([C@H]2C[C@H](O)[C@@H](CO)O2)cc1/C=C/Br`, which “activity change, negative = inhibition” value is on record?
Answer: The value was 5.89%.

System: not listed separately
Test: Counterscreen for APE1 Inhibitors: Fluorescent Dye Displacement Validation Assay (AID 1707);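 also: plate controls were ThO with dsDNA and no compound for no effect and ThO without dsDNA for full effect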
Details: fluorescent dye displacement from DNA; series mostly up to 57.1 µM; activity change, negative = inhibition: at the top concentration
Method in brief: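 Loss of Thiazole Orange fluorescence marks promiscuous DNA binders. The dye (250 nM) is mixed with 50 nM abasic-site dsDNA in pH7.5 Tris buffer containing MgCl2, then compounds are added and emission is read once.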

Question: Which “activity change, negative = inhibition” value does the source give for `O=C(NCCNCC(O)COc1ccc(O)cc1)N1CCOCC1` (configuration not stated) here?
Answer: Its value is 1.76%.

Question: With `Cc1cc(C)c(NC(=O)C[C@H](CC(=O)O)c2cccc3ccccc23)c(C(=O)N2CCC3(CCCC3)CC2)c1` as the compound, how does the “activity change, negative = inhibition” value read?
Answer: Its value is 0.657%.

Question: Which “activity change, negative = inhibition” value does the source give for `O=c1[nH]c(=O)n([C@H]2C[C@H](O)[C@@H](CO)O2)cc1/C=C/Br` here?
Answer: The value was 0.899%.

Target: Endonuclease 4 (Escherichia coli (strain K12)) (UniProt P0A6C1)
Test: Counterscreen for APE1 Inhibitors: qHTS Validation Assay for Inhibitors of Endonuclease IV (AID 1708); also: % is scaled to controls: 0 for no effect and ±100 for the full control effect
Details: E. coli endonuclease IV, DNA cleavage fluorescence; series mostly up to 57.1 µM; activity change, negative = inhibition: at the top concentration
Description: Assay Provider: David M. Wilson, III, National Institute on Aging, NIH
Screening Center PI: Austin, C.P.
Screening Center: NIH Chemical Genomics Center [NCGC]
Escherichia coli endonuclease IV (Endo IV) is the key member of the AP endonuclease superfamily that catalyzes the cleavage of damaged DNA backbone immediately 5' of an AP site. E. coli EndoIV has the same functional activities as human APE1 but has no sequence or structural homology to the human protein. Herein, we utilize E. coli EndoIV to counter screen compound libraries as part of a high-throughput campaign for APE1 inhibitor identification. A concentration-response screen of the LOPAC1280 collection was performed under experimental conditions identical to those used in the APE1 screen.
Inhibition of APE1 activity was screened by utilizing double-stranded short substrate containing tetrahydrofuran (THF) abasic site labeled with rhodamine-type fluorophore (TAMRA) at the 5'-end and with non-fluorescent Black Hole Quencher-2 (BHQ-2) at the opposing 3'-end. An increase in the fluorescence intensity due to incision of the abasic site by APE1 was used to measure the enzyme activity.
Buffer: 50 mM Tris-HCl (pH 7.5) containing 50mM NaCl, 2 mM MgCl2, 1 mM DTT and 0.01% Tween-20.
Buffer in columns 3 and 4 as negative control (no enzyme).
Substrate: 50 nM final concentration of TAMRA/BHQ-2 substrate dispensed throughout the plate.
Enzyme: 2 nM E. coli EndoIV final concentration in columns 1, 2, 5-48. Column 1 is neutral (100% activity).
Control: Pintool transfer of control inhibitor NSC-13755 to column 2 of all assay plates. Two-fold, 16 pt dilution in duplicate to produce final concentrations in the 5.75 uM - 0.175 nM range.
Three uL of enzyme were dispensed to 1536-well Greiner black solid bottom plates. Compounds (23 nL) were transferred via Kalypsys pintool. The plates were incubated for 15 min at room temperature, and then 1 uL of substrate solution was added to start the reaction. The plates were immediately transferred into ViewLux High-throughput CCD imager (Perkin-Elmer) in order to measure the reaction progress in kinetic mode (three reads every 60 seconds) using 525 nm excitation and 598 nm emission fluorescence protocol. The fluorescence intensity difference between the third and the first time points was used to compute reaction progress.

Question: With `O=C(NCCNCC(O)COc1ccc(O)cc1)N1CCOCC1` (configuration not stated) as the compound, how does the “activity change, negative = inhibition” value read?
Answer: The value was -5.3%.

Question: Which “activity change, negative = inhibition” value does the source give for `Cc1cc(C)c(NC(=O)C[C@H](CC(=O)O)c2cccc3ccccc23)c(C(=O)N2CCC3(CCCC3)CC2)c1` here?
Answer: Its value is -2.81%.

Question: With `O=c1[nH]c(=O)n([C@H]2C[C@H](O)[C@@H](CO)O2)cc1/C=C/Br` as the compound, how does the “activity change, negative = inhibition” value read?
Answer: Its value is -6.59%.

System: not listed separately
Test: qHTS for differential inhibitors of proliferation of Plasmodium falciparum line 7G8 (AID 1815);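 also: parasite growth measured after three days of incubation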; also: potency is read from the fitted curve at half-maximal effect;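 as to activity change, negative = inhibition: plate controls were vehicle wells for no effect and reference inhibitor wells for full effect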
Details: Plasmodium falciparum 7G8 proliferation inhibition; series mostly up to 28.7 µM; activity change, negative = inhibition: at the top concentration

Question: Which “activity change, negative = inhibition” value does the source give for `O=C(NCCNCC(O)COc1ccc(O)cc1)N1CCOCC1` (configuration not stated) here?
Answer: The value was -1.73%.

Question: Which Potency does the source give for `Cc1cc(C)c(NC(=O)C[C@H](CC(=O)O)c2cccc3ccccc23)c(C(=O)N2CCC3(CCCC3)CC2)c1` here?
Answer: The Potency was 12.6 µM (active).

Question: Which “activity change, negative = inhibition” value does the source give for `O=c1[nH]c(=O)n([C@H]2C[C@H](O)[C@@H](CO)O2)cc1/C=C/Br` here?
Answer: The value was -9.63%.

System: not listed separately
Test: qHTS for differential inhibitors of proliferation of Plasmodium falciparum line GB4 (AID 1816);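 also: parasite growth measured after 72 h incubation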; also: potency is read from the fitted curve at half-maximal effect;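 as to activity change, negative = inhibition: 0% = vehicle DMSO and -100% = reference inhibitor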
Details: Potency: Plasmodium falciparum GB4 proliferation inhibition; series mostly up to 28.7 µM; activity change, negative = inhibition: at the top concentration

Question: With `O=C(NCCNCC(O)COc1ccc(O)cc1)N1CCOCC1` (configuration not stated) as the compound, how does the “activity change, negative = inhibition” value read?
Answer: Its value is -16.3%.

Question: With `Cc1cc(C)c(NC(=O)C[C@H](CC(=O)O)c2cccc3ccccc23)c(C(=O)N2CCC3(CCCC3)CC2)c1` as the compound, how does the Potency read?
Answer: The Potency was 11.2 µM (active).

Question: With `O=c1[nH]c(=O)n([C@H]2C[C@H](O)[C@@H](CO)O2)cc1/C=C/Br` as the compound, how does the “activity change, negative = inhibition” value read?
Answer: Its value is -1.39%.

System: not listed separately
Test: qHTS for differential inhibitors of proliferation of Plasmodium falciparum line W2 (AID 1883);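 also: parasites grown with compound for 72 h before lysis and staining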; also: potency is read from the fitted curve at half-maximal effect;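 as to activity change, negative = inhibition: 0% = vehicle wells and -100% = control inhibitor wells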
Details: Potency: Plasmodium falciparum W2 proliferation inhibition; series mostly up to 28.7 µM; activity change, negative = inhibition: at the top concentration

Question: With `O=C(NCCNCC(O)COc1ccc(O)cc1)N1CCOCC1` (configuration not stated) as the compound, how does the “activity change, negative = inhibition” value read?
Answer: The value was -8.78%.

Question: With `Cc1cc(C)c(NC(=O)C[C@H](CC(=O)O)c2cccc3ccccc23)c(C(=O)N2CCC3(CCCC3)CC2)c1` as the compound, how does the Potency read?
Answer: Its Potency is 11.2 µM (active).

Question: With `O=c1[nH]c(=O)n([C@H]2C[C@H](O)[C@@H](CO)O2)cc1/C=C/Br` as the compound, how does the “activity change, negative = inhibition” value read?
Answer: Its value is -4.89%.

System: not listed separately
Test: qHTS for differential inhibitors of proliferation of Plasmodium falciparum line HB3 (AID 1886);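 also: parasites grown with compound for 72 h before SYBR Green readout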; also: potency is read from the fitted curve at half-maximal effect;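 as to activity change, negative = inhibition: plate controls were vehicle for no effect and reference inhibitor for full effect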
Details: Potency: Plasmodium falciparum HB3 proliferation inhibition; series mostly up to 28.7 µM; activity change, negative = inhibition: at the top concentration

Question: Which “activity change, negative = inhibition” value does the source give for `O=C(NCCNCC(O)COc1ccc(O)cc1)N1CCOCC1` (configuration not stated) here?
Answer: The value was -3.84%.

Question: Which Potency does the source give for `Cc1cc(C)c(NC(=O)C[C@H](CC(=O)O)c2cccc3ccccc23)c(C(=O)N2CCC3(CCCC3)CC2)c1` here?
Answer: The Potency was 14.1 µM (active).

Question: Which “activity change, negative = inhibition” value does the source give for `O=c1[nH]c(=O)n([C@H]2C[C@H](O)[C@@H](CO)O2)cc1/C=C/Br` here?
Answer: Its value is -0.152%.

Target: Ferritin light chain (Equus caballus) (UniProt P02791)
Test: qHTS Validation Assay for Identification of Novel General Anesthetics (AID 2323); also: % is scaled to controls: 0 for no effect and ±100 for the full control effect
Details: horse apoferritin, anesthetic-site fluorescent probe displacement; series mostly up to 76.9 µM; activity change, negative = inhibition: at the top concentration
Method in brief: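 Competitive displacement of the profluorescent anesthetic 1-AMA (50% saturated, PBS) from 10 uM apoferritin, 10 min, room temperature. Activity is normalized 380/535 nm fluorescence; concentration-response fitted with a four-parameter Hill equation.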

Ferritin light chain (Equus caballus), sequence (P02791 2-175 limits assumed): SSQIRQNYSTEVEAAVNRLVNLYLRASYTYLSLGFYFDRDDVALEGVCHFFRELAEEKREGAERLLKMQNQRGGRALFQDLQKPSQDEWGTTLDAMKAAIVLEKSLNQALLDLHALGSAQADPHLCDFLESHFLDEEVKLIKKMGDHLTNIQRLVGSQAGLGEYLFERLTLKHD

Question: With `O=C(NCCNCC(O)COc1ccc(O)cc1)N1CCOCC1` (configuration not stated) as the compound, how does the “activity change, negative = inhibition” value read?
Answer: Its value is -2.91%.

Question: Which “activity change, negative = inhibition” value does the source give for `Cc1cc(C)c(NC(=O)C[C@H](CC(=O)O)c2cccc3ccccc23)c(C(=O)N2CCC3(CCCC3)CC2)c1` here?
Answer: Its value is -8.74%.

Question: With `O=c1[nH]c(=O)n([C@H]2C[C@H](O)[C@@H](CO)O2)cc1/C=C/Br` as the compound, how does the “activity change, negative = inhibition” value read?
Answer: The value was -1.85%.

Target: ATP-dependent DNA helicase Q1 (Homo sapiens) (UniProt P46063)
Test: qHTS Validation Assay for Inhibitors of RecQ-Like Dna Helicase 1 (RECQ1) (AID 2353);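 also: plate controls were DMSO vehicle for no effect and enzyme-free control for full effect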
Details: recombinant RECQ1 helicase DNA unwinding assay; series mostly up to 25.6 µM; activity change, negative = inhibition: at the top concentration
Method in brief: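 RECQ1T1 50 nM; forked duplex (20 bp + 30-nt ss tails) 200 nM, ATP 2 mM final; pH 8.0, 2 mM MgCl2, 2.5 ug/ml poly(dI-dC); 15 min compound preincubation; discontinuous kinetic read over 2 h at RT.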

ATP-dependent DNA helicase Q1 (Homo sapiens), sequence (P46063 whole entry, looked up): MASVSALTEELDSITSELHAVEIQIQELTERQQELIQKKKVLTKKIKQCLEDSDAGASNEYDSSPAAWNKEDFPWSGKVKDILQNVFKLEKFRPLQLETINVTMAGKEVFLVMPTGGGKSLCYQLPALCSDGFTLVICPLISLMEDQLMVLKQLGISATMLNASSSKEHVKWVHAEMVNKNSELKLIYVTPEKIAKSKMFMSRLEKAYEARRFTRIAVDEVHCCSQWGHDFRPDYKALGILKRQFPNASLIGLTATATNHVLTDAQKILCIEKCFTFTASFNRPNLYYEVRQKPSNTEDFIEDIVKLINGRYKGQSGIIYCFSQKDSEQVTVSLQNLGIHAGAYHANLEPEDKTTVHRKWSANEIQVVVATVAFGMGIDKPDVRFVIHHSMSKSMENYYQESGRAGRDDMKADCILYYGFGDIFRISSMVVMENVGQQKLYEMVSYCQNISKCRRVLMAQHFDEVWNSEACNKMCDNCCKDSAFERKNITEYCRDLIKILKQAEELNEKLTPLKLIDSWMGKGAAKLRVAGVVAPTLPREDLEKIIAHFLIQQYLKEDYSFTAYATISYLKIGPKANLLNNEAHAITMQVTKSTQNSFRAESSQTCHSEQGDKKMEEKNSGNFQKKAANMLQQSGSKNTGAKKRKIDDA

Question: With `O=C(NCCNCC(O)COc1ccc(O)cc1)N1CCOCC1` (configuration not stated) as the compound, how does the “activity change, negative = inhibition” value read?
Answer: Its value is -6.2%.

Question: With `Cc1cc(C)c(NC(=O)C[C@H](CC(=O)O)c2cccc3ccccc23)c(C(=O)N2CCC3(CCCC3)CC2)c1` as the compound, how does the “activity change, negative = inhibition” value read?
Answer: Its value is -6.46%.

Question: With `O=c1[nH]c(=O)n([C@H]2C[C@H](O)[C@@H](CO)O2)cc1/C=C/Br` as the compound, how does the “activity change, negative = inhibition” value read?
Answer: Its value is 1.31%.
